Reference: PubChem BioAssay (EPA / NIEHS)
Several values for one entry are separate records, joined by “and”; a condition that tells them apart may be missing. Equal values may be shown once. Records with an inconclusive call do not appear. Where a structure was tested more than once in an assay, its records may differ in their call. Activity calls are given as the source filed them. Rule for the calls, unless noted: active = hit-call score of the fitted dose curve at least 0.9, where 1 is the maximum; inactive = score below 0.9.

How the values were obtained:
[1] = read-out: Monocyte Chemoattractant Protein-1 (MCP1), CCL2 (gene 6347); test: BSK_hDFCGF_MCP1: BioMAP Diversity Plus: hDFCGF Assay for Monocyte Chemoattractant Protein-1 (MCP1) Biomarker Activity (AID 2284285); conditions: primary human foreskin fibroblasts
In short: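 MCP-1 ELISA readout was taken 24 hours after dosing primary human dermal fibroblasts in the hDFCGF system, with DMSO as baseline. Parallel sulforhodamine B staining of total protein tracked overt cytotoxicity.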

[2] = read-out: Vascular cell adhesion molecule 1 (VCAM1), VCAM1 (gene 7412); test: BSK_IMphg_VCAM1: BioMAP Diversity Plus: IMphg Assay for Vascular cell adhesion molecule 1 (VCAM1) Biomarker Activity (AID 2284286); conditions: primary human endothelial cells with macrophages
In short: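 ELISA read-out of VCAM-1 on venular endothelial cell/macrophage co-cultures at 24 h post-treatment, with DMSO as baseline and positive-direction fitting. Parallel sulforhodamine B total-protein staining (560 nm) served as the overt cytotoxicity measure.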

[3] = read-out: Intercellular Adhesion Molecule 1 (ICAM1), ICAM1 (gene 3383); test: BSK_hDFCGF_ICAM1: BioMAP Diversity Plus: hDFCGF Assay for Intercellular Adhesion Molecule 1 (ICAM1) Biomarker Activity (AID 2284287); conditions: primary human foreskin fibroblasts
In short: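 ICAM-1 ELISA readout 24 h after dosing, DMSO as baseline, in human dermal foreskin fibroblast cultures. Cytotoxicity checked in parallel wells by SRB staining (0.1% SRB, 10% TCA fixation, 560 nm).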

CD40, CD40 (gene 958) = test: BSK_IMphg_CD40: BioMAP Diversity Plus: IMphg Assay for CD40 Biomarker Activity (AID 2284288); conditions: primary human endothelial cells with macrophages
In short: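 ELISA read-out of cell-surface CD40 at 24 h in human venular endothelial cell/macrophage co-cultures. Activity fitted in the positive direction against DMSO; parallel SRB staining (560 nm) gauges overt cytotoxicity.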

[4] = read-out: Interleukin-1 alpha (IL1a), IL1A (gene 3552); test: BSK_IMphg_IL1a: BioMAP Diversity Plus: IMphg Assay for Interleukin-1 alpha (IL1a) Biomarker Activity (AID 2284290); conditions: primary human endothelial cells with macrophages
In short: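 IL-1α is quantified by ELISA at 24 h in the endothelial/macrophage IMphg co-culture, with gain of signal fitted relative to DMSO. Parallel SRB total-protein staining flags overt toxicity.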

[5] = read-out: E-selectin (Homo sapiens) (UniProt P16581); test: BSK_IMphg_ESelectin: BioMAP Diversity Plus: IMphg Assay for Eselectin Biomarker Activity (AID 2284291); conditions: primary human endothelial cells with macrophages
In short: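 Analysed against DMSO baseline in the positive fitting direction, this endpoint is an ELISA read of E-selectin. It comes from human venular endothelial cells co-cultured with macrophages, sampled 24 h post-dose.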

[6] = read-out: Macrophage colony-stimulating factor (MCSF), CSF1 (gene 1435); test: BSK_IMphg_MCSF: BioMAP Diversity Plus: IMphg Assay for Macrophage colony-stimulating factor (MCSF) Biomarker Activity (AID 2284293); conditions: primary human endothelial cells with macrophages
In short: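 M-CSF was measured by ELISA in human venular endothelial cell/macrophage co-cultures dosed for 24 hours. Sulforhodamine B staining of parallel cultures assessed cytotoxicity; data fitted against DMSO baseline.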

[7] = read-out: Interleukin-10 (IL10), IL10 (gene 3586); test: BSK_IMphg_IL10: BioMAP Diversity Plus: IMphg Assay for Interleukin-10 (IL10) Biomarker Activity (AID 2284294); conditions: primary human endothelial cells with macrophages
In short: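 IL-10 read by ELISA after 24 h chemical exposure of primary human venular endothelial cell/macrophage cocultures, with DMSO as baseline. Parallel SRB staining (560 nm) gauged overt cytotoxicity.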

[8] = BSK_IMphg_SRB.Mphg: Macrophage Viability Assessment in the BioMAP Diversity Plus: IMphg Assay (AID 2284295); conditions: primary human endothelial cells with macrophages
In short: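 Cytotoxicity read-out: parallel cultures fixed with 10% TCA, stained with 0.1% sulforhodamine B, read at 560 nm. System combines venular endothelium and macrophages; sampled 24 h post-dosing, fitted positively relative to DMSO control.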

[9] = read-out: Thrombomodulin, THBD (gene 7056); test: BSK_LPS_Thrombomodulin: BioMAP Diversity Plus: LPS Assay for Thrombomodulin Biomarker Activity (AID 2284296); conditions: primary human HUVEC with PBMC
In short: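 Thrombomodulin on the surface of LPS-activated endothelial/PBMC co-cultures was quantified by ELISA at 24 hours post-dosing, with DMSO as baseline. Parallel SRB total-protein staining flagged overt cytotoxicity.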

CD69, CD69 (gene 969) = test: BSK_LPS_CD69: BioMAP Diversity Plus: LPS Assay for CD69 Biomarker Activity (AID 2284303); conditions: primary human HUVEC with PBMC
In short: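 CD69 surface levels were read by ELISA after 24 h chemical treatment of an LPS-stimulated HUVEC plus PBMC co-culture; positive-direction fit against DMSO vehicle.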

[10] = IUF_NPC2c_oligodendrocyte_migration_120hr: Leibniz Research Institute for Environmental Medicine (IUF) 120-hour Neural Progenitor Cell Migration Assay for Oligodendrocyte Migration (NPC2c) (AID 2284297);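 note: O4-positive oligodendrocyte migration distance divided by radial glia migration distance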
In short: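 Primary hNPC spheres migrating on extracellular matrix, exposed five days to a 7-point dilution series with solvent control. Oligodendrocyte migration was scored by high-content imaging of O4 immunostaining and expressed relative to radial glia distance.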

[11] = IUF_NPC2a_radial_glia_migration_120hr: Leibniz Research Institute for Environmental Medicine (IUF) 120-hour Neural Progenitor Cell Migration Assay for Radial Glia Migration (NPC2a) (AID 2284298)
In short: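 In this multiplexed test, fetal hNPC spheres migrate radially on poly-D-lysine/laminin in N2 medium (37C, 5% CO2, pH 7.2-7.6) under continuous compound exposure over five days. Migration is scored at 120 h from automated Hoechst nuclear imaging.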

[12] = IUF_NPC2a_radial_glia_migration_72hr: Leibniz Research Institute for Environmental Medicine (IUF) 72-hour Neural Progenitor Cell Migration Assay for Radial Glia Migration (NPC2a) (AID 2284299)
In short: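 Spheres of human primary neural progenitors migrate on poly-D-lysine/laminin under compound exposure at 37C, 5% CO2. The 72 h radial glia migration distance comes from brightfield images, measured manually.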

[13] = IUF_NPC2b_neuronal_migration_120hr: Leibniz Research Institute for Environmental Medicine (IUF) 120-hour Neural Progenitor Cell Migration Assay for Neuron Migration (NPC2b) (AID 2284300)
In short: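 Neurons identified by TUBB3 immunostaining and Hoechst nuclei; migration distance measured automatically on fixed wells at 120 h, normalized to glia migration. Exposure spanned five days of differentiation in N2 medium, seven test concentrations.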

[14] = IUF_NPC3_neuronal_differentiation_120hr: Leibniz Research Institute for Environmental Medicine (IUF) 120-hour Neuronal Differentiation Assay (NPC3) (AID 2284301)
In short: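 Value is percent TUBB3-positive neurons among Hoechst-stained nuclei in the migration area, scored by trained CNN after 120 h differentiation. Primary hNPC spheres on poly-D-lysine/laminin, N2 medium, continuous dosing from day 0, half-refeed day 3; DMSO reference.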

[15] = IUF_NPC4_neurite_length_120hr: Leibniz Research Institute for Environmental Medicine (IUF) 120-hour Neuronal Morphology Assay for Neurite Length (NPC4) (AID 2284302)
In short: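 Neurite length, the mean in um across TUBB3-stained neurons, is derived by skeletonization of high-content images after 120 h differentiation. Compound exposure, 7 concentrations plus solvent control, ran from plating of hNPC spheres on poly-D-lysine/laminin, with medium half-replaced on day 3.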

[16] = IUF_NPC5_oligodendrocyte_differentiation_120hr: Leibniz Research Institute for Environmental Medicine (IUF) 120-hour Oligodendrocyte Differentiation Assay (NPC5) (AID 2284304; active = hit-call score of the fitted dose curve at least 0.9, where 1 is the maximum;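 note: primary human fetal neural progenitor spheres plated to migrate and differentiate; share of O4-positive cells among Hoechst nuclei found by CNN image analysis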)
In short: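 Human primary NPC neurospheres migrating and differentiating on laminin for 120 h under continuous compound exposure (serial dilution, solvent control). Endpoint: percent O4+ oligodendrocytes among Hoechst nuclei, detected by CNN image analysis, with DMSO as negative control.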

[17] = IUF_NPC4_neurite_area_120hr: Leibniz Research Institute for Environmental Medicine (IUF) 120-hour Neuronal Morphology Assay for Neurite Area (NPC4) (AID 2284305; active = hit-call score of the fitted dose curve at least 0.9, where 1 is the maximum)
In short: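 Neurite area (pixels, nuclei excluded) of TUBB3-positive neurons from hNPC spheres differentiating 5 days under continuous exposure at 37 C, 5% CO2. High-content imaging; loss of signal versus DMSO control across 7 concentrations.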

[18] = IUF_NPC2-5_cytotoxicity_72hr: Cytotoxicity Assessment at 72 hours in the Leibniz Research Institute for Environmental Medicine (IUF) Neural Progenitor Cell Migration and Differentiation Assay for Cytotoxicity (NPC2-5) (AID 2284306; active = hit-call score of the fitted dose curve at least 0.9, where 1 is the maximum;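 note: LDH release into supernatant measured by resorufin fluorescence marking membrane damage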)
In short: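 Membrane-integrity cytotoxicity at 72 h, read as LDH-driven resorufin fluorescence in supernatant. hNPC spheres from fetal cortex differentiate on coated plates in N2 medium, 37C, 5% CO2; seven serial compound concentrations plus solvent control (DMSO ≤0.1%).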

Measured: AC50

E-selectin (Homo sapiens), sequence (P16581 whole entry, looked up): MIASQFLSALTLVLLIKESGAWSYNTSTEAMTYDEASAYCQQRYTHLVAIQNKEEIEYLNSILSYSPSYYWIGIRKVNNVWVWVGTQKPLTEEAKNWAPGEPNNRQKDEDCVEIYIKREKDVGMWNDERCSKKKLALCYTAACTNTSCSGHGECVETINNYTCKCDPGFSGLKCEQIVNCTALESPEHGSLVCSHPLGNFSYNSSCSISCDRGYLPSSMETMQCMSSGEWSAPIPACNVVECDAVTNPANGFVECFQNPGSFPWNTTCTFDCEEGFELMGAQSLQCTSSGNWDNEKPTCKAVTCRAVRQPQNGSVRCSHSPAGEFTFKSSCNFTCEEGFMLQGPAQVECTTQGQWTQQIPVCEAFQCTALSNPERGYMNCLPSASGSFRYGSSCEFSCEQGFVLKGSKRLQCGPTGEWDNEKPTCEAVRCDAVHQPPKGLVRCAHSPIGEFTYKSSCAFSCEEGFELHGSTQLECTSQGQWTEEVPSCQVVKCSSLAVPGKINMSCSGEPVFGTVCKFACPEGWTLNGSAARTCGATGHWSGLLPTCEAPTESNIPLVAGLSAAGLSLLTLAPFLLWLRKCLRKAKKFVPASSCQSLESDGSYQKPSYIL

O=P(O)(O)CCC(F)(F)C(F)(F)C(F)(F)C(F)(F)C(F)(F)C(F)(F)F
active: [9] 0.219 µM
inactive: [1] | [2] | [3] | CD40, CD40 (gene 958) | [4] | [5] | [6] | [7] | [8] | [9] | CD69, CD69 (gene 969)

O=P(O)(O)CCC(F)(F)C(F)(F)C(F)(F)C(F)(F)C(F)(F)C(F)(F)C(F)(F)C(F)(F)F
active: [3] 25.7 µM | [5] 37.8 µM and 34.5 µM | [7] 39.7 µM and 31.3 µM
inactive: [1] | [2] | [3] | CD40, CD40 (gene 958) | [4] | [6] | [8] | [9] | CD69, CD69 (gene 969)

CC(C)c1c(C(=O)Nc2ccccc2)c(-c2ccccc2)c(-c2ccc(F)cc2)n1CC[C@@H](O)C[C@@H](O)CC(=O)O
active: [18] 2540 nM
inactive: [10] | [11] | [12] | [13] | [14] | [15] | [16] | [17]

C=CC(=O)OCCC(F)(F)C(F)(F)C(F)(F)C(F)(F)C(F)(F)C(F)(F)C(F)(F)C(F)(F)F
inactive: [1] | [2] | [3] | CD40, CD40 (gene 958) | [4] | [5] | [6] | [7] | [8] | [9] | CD69, CD69 (gene 969)
active: [1] 7.29 µM | [3] 1.19 µM | [9] 2.94 µM

O=C(O)CCC(F)(F)C(F)(F)C(F)(F)C(F)(F)C(F)(F)C(F)(F)F
active: [4] 5.95 µM and 16.4 µM and 20.5 µM | [7] 38 µM and 30 µM
inactive: [1] | [2] | [3] | CD40, CD40 (gene 958) | [5] | [6] | [8] | [9] | CD69, CD69 (gene 969)

O=C1NS(=O)(=O)c2ccccc21
active: [9] 1.09 µM
inactive: [1] | [3] | [9] | [10] | [11] | [12] | [13] | [14] | [15] | CD69, CD69 (gene 969) | [16] | [17] | [18]

O=C(O)CCC(F)(F)C(F)(F)C(F)(F)C(F)(F)C(F)(F)F
active: [4] 9.45 µM | CD69, CD69 (gene 969) 5.95 µM
inactive: [1] | [2] | [3] | CD40, CD40 (gene 958) | [4] | [5] | [6] | [7] | [8] | [9] | CD69, CD69 (gene 969)

O=C(O)C(F)(F)OC(F)(F)C(F)(F)OC(F)(F)C(F)(F)OC(F)(F)C(F)(F)C(F)(F)C(F)(F)F
active: [1] 8.5 µM and 8.66 µM | [2] 51.8 µM and 48.8 µM | [3] 19.7 µM and 17.2 µM | CD40, CD40 (gene 958) 42.4 µM and 40.9 µM | [4] 44.1 µM and 22.4 µM | [5] 40.8 µM and 31.9 µM | [7] 53.4 µM and 56.3 µM | [8] 42.9 µM and 45.1 µM | [9] 45.8 µM and 44.1 µM | CD69, CD69 (gene 969) 39.9 µM and 41.2 µM
inactive: [6]
